High-throughput results from PubChem.
Only some compounds are listed: those with a hit (about 4.6% of all), similar ones and a draw of the others.
Mdm2-MdmX inh – human Mdm2/MdmX binding inhibition; O15151+Q00987; SaOS-2 split-luciferase Mdm2/MdmX complementation, luminescence; inhibition, % at 8 µM; 330,000 compounds, 3% hits;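 active = inhibition of at least 50% at 8 µM in the primary screen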
Peg3 prom inh – reduces Peg3 promoter-driven luciferase expression in HeLa; HeLa PEG-Prom luciferase reporter, luminescence, overnight; inhibition, % at 20 µM; 360,000 compounds, 1.7% hits; AID 588405;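 active = inhibition of at least 50% at 20 µM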
ABHD5 PLIN5 PPI – blocks binding of human ABHD5 to perilipin-5. Q00G26+Q8WTS1. Split G. princeps luciferase complementation, luminescence, 4 h. inhibition, % at 4 µM. 360,000 compounds, 0.78% hits;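 active = inhibition above the mean inhibition across every tested compound plus 3 SD, cut at about 22% in these data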;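 also: 0% = DMSO only wells and the 100% control is not disclosed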
CF NFkB inh – inhibitors of cystic fibrosis induced NF-kB. KKLEB NF-kB-GFP reporter, PAF-induced, GFP fluorescence overnight. inhibition, % at 5 µM. 360,000 compounds, 0.86% hits;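 active = at least 50% inhibition at 5 µM, scaled per plate between neutral and stimulator controls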;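 also: PAF is a Pseudomonas aeruginosa culture filtrate used as stimulus; plate controls were PAF-stimulated DMSO wells for no effect and unstimulated DMSO wells for full effect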
HIF-2a inh – inhibitors of HIF-2a; inhibition, % at 18.8 µM; 360,000 compounds, 0.72% hits; 786-0 RCC cells HIF-2a reporter, luciferase luminescence, overnight;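 active = inhibition of the luminescence signal of 40% or more relative to plate controls, in a single-dose primary screen at 18.75 µM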
KKLEB tox – counter-screen for CF NF-kB inhibitors: cytotoxicity | KKLEB CF airway cells viability, ATPlite luminescence, overnight; hits give low values; cells stimulated with P. aeruginosa culture filtrate | activity change (cytotoxicity), % at 5 µM | 360,000 compounds, 0.36% hits | AID 602141;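 active = corrected activity change at or below -50% at 5 µM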
ABHD5 PLIN5 conf – ABHD5-PLIN5 interaction inhibition, confirmed | 2,200 compounds, 67% hits | inhibition, % at 4 µM | shares compounds with ABHD5 PLIN5 PPI | biochemical ABHD5-PLIN5 interaction, luminescence; in the data active = inhibition above about 23%;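 also: 0% = DMSO vehicle wells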
HNF4 split-luc – HNF4 split-luciferase signal hit, counter-screen | shares compounds with ABHD5 PLIN5 PPI | inhibition, % at 4 µM | HNF4 dimerization, luminescence, biochemical | 2,200 compounds, 77% hits;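 active = mean inhibition across replicate wells exceeding the computed hit threshold, cut at about 13% in these data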;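 also: light from luciferase halves that rejoin when HNF4 fusion proteins dimerize; 0% = DMSO only wells and the 100% control is not given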
Target sequence (P41235 whole entry, looked up, the tested form may be a part): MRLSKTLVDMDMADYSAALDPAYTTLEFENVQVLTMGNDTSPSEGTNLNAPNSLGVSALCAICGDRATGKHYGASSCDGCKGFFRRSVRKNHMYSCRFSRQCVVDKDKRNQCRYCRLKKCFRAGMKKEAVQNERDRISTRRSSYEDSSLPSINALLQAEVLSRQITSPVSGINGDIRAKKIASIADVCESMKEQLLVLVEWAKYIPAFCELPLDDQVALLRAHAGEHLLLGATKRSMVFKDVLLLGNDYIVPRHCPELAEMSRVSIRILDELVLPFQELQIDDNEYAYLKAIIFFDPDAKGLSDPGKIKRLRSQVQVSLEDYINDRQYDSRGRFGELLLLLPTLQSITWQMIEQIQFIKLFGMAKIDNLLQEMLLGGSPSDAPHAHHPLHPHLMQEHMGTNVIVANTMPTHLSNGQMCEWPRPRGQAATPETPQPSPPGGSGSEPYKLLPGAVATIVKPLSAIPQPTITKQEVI
* = called active by the depositor; . = not tested or not shown.

SMILES | Mdm2-MdmX inh | Peg3 prom inh | ABHD5 PLIN5 PPI | CF NFkB inh | HIF-2a inh | KKLEB tox | ABHD5 PLIN5 conf | HNF4 split-luc
CCCCC[C@H](O)/C=C/C1C(=O)C=C[C@H]1C/C=C\CCCC(=O)OC (stereo partly drawn) | . | 94.6* | 36.2* | 48.4 | 17.4 | 1.8 | 45.4* | 61.3*
Cc1cc(C(=O)COC(=O)c2ccc(O)cc2)c(C)n1CC(F)(F)F | -66.4 | -369.1 | -0.5 | 0.6 | -188.5 | 0.1 | . | .
CCOC(=O)N1CCN(C(=O)c2ccc3c(c2)N=C(C)c2cc(Cl)ccc2S3)CC1 | 18.3 | 18.7 | 0.7 | -4.7 | 8.2 | 2.5 | . | .
O=c1c2ccccc2sn1-c1nccs1 | . | 18.0 | 81.0* | -8.2 | -8.3 | -8.7 | 86.5* | 118.0*
Cc1oc(-c2ccc(Cl)cc2)cc1-c1nn2c(-c3ccoc3C)nnc2s1 | -16.6 | 3.3 | 24.4* | 3.2 | -5.1 | -16.7 | 12.8 | 17.3*
COc1ccc(/C=C/C(=O)NCc2ccc3c(c2)OCO3)cc1OC | -6.1 | -8.8 | 96.2* | -5.5 | 5.4 | -11.6 | 4.6 | 1.2
CCN(C(=O)COc1ccc2ccc(=O)oc2c1)C1CCCCC1 | 6.5 | -13.3 | -2.8 | 8.2 | -0.1 | 5.2 | . | .
COc1ccc(OC)c(C(c2c(O)nc(SC)[nH]c2=O)c2c(O)nc(SC)[nH]c2=O)c1 | 12.5 | 3.1 | 26.0* | 15.0 | 8.6 | -9.1 | 51.5* | 48.6*
O=C(c1ccccc1NS(=O)(=O)c1ccc([N+](=O)[O-])cc1[N+](=O)[O-])N1O[C@@H]2C=C[C@H]1C2 | 23.1 | 7.2 | 27.2* | 10.8 | -15.9 | -0.1 | 48.7* | 74.0*
COc1cccc(NC(=O)COc2coc(CN3CCN(c4ccccc4)CC3)cc2=O)c1 | 7.2 | 21.8 | 24.8* | 10.8 | 2.5 | -3.5 | 6.5 | 0.6
CCOC(=O)C1CCCCN1C(=O)/C(=C/c1ccc(OC)cc1)c1ccc(OC)c(OC)c1 (stereo not drawn) | 9.0 | 10.3 | 24.5* | -6.9 | 10.8 | -2.5 | -3.8 | -0.2
COc1ccccc1OCc1nnc(SCC(=O)NCc2ccco2)n1Cc1ccco1 | 23.8 | 11.0 | 31.4* | -3.1 | 11.3 | -11.9 | 48.0* | 34.2*
CCOc1ccc(S(=O)(=O)Nc2nc3ccccc3nc2N2CCN(C)CC2)cc1 | 17.6 | -9.6 | 14.0 | -4.1 | -38.6 | -7.6 | . | .
CC1(C)CC(N=c2cc(-c3ccccc3)oc3ccc(Cl)cc23)CC(C)(C)N1 | . | 107.6* | 28.7* | 2.3 | -89.0 | -15.6 | 5.5 | 10.5
CC(C)SC1=NC(C)(C)C=C(/C=C/c2ccc(Cl)cc2Cl)N1 | 47.3 | 49.0 | 38.9* | 16.0 | 30.7 | -19.9 | 25.2* | 30.5*
Nc1nc(-c2ccccc2)c(N=Nc2ccccc2Cl)s1 | 27.0 | -2.3 | 23.7* | -26.9 | -18.2 | 2.5 | 26.2* | 16.6*
O=C(O)c1ccccc1C(=O)c1ccc2oc(=O)[nH]c2c1 | . | -10.6 | 0.2 | 11.8 | 8.3 | -5.4 | . | .
Cc1ccc(SC(CC(=O)c2ccc(F)cc2)C(=O)O)cc1 (stereo not drawn) | -2.1 | 12.1 | 84.4* | -22.5 | 8.8 | 0.7 | 24.3* | 70.3*
CNC(=O)CN(c1ccc(C23CC4CC(CC(C4)C2)C3)cc1)S(C)(=O)=O | -3.4 | -0.1 | 2.3 | -15.3 | 18.8 | -14.8 | . | .
O=C(NNc1c2ccccc2nc2ccccc12)c1ccccc1O | 37.1 | 2.9 | 25.8* | -142.3 | -84.4 | -4.5 | 25.3* | 18.4*
CCCn1c(=NC(=O)c2ccco2)c(C(=O)OCC)cc2c(=O)n3ccccc3nc21 | 17.7 | 8.0 | 40.9* | -30.2 | -17.5 | -9.9 | 11.3 | 26.6*
CCOc1ccc(C(=O)NC2C(=O)N3C(C(=O)O)=C(COC(C)=O)CSC23)cc1OCC (stereo not drawn) | -2.0 | 2.2 | 31.9* | 7.7 | 11.1 | -1.1 | 10.8 | 29.2*
O=C(NN1CCOCC1)c1ccc(F)cc1 | 39.9 | 9.7 | -13.3 | 9.1 | 10.8 | -12.4 | . | .
Cc1c(C(=O)c2no[n+]([O-])c2C(=O)c2cnn(C)c2C)cnn1C | 14.6 | 42.8 | 28.9* | 63.0* | -10.0 | -26.8 | 57.5* | 74.2*
Cc1ccc2[nH]c(CNC(=O)C3CCCCC3)cc2c1 | 13.8 | -13.7 | 2.6 | -14.3 | -10.8 | 6.5 | . | .
SMILES | Mdm2-MdmX inh | Peg3 prom inh | ABHD5 PLIN5 PPI | CF NFkB inh | HIF-2a inh | KKLEB tox | ABHD5 PLIN5 conf | HNF4 split-luc
C#CCOCCOCCOCCNc1nc(N2CCN(C(=O)CCCCCCCCCCNC(=O)[C@H]([C@@H](C)CC)n3cc(CCCCCN)nn3)CC2)nc(N2CCN(C(=O)CCCCCCCCCCNC(=O)[C@H](CCCCN)n3cc(CCCC(=O)O)nn3)CC2)n1 | 22.6 | -26.5 | 39.5* | -30.3 | -8.2 | 30.8 | 9.9 | -2.9
COc1cccc(S(=O)(=O)N(C)C[C@H]2Oc3cc(Br)ccc3S(=O)(=O)N([C@@H](C)CO)C[C@H]2C)c1 | . | 16.7 | -6.6 | 10.8 | 3.1 | -19.2 | . | .
COC(=O)[C@]12CCCCC=C1N(Cc1cccc3ccccc13)C(=O)[C@H](CC(=O)NCc1ccc(C)o1)C2 | . | . | 10.5 | . | 0.8 | . | . | .
O=C(O)c1ccc2c(c1)C(=O)N(c1cccc(C(=O)/C=C/c3ccccc3)c1)C2=O | 10.9 | 1.4 | 46.2* | -11.7 | -1.9 | -7.8 | 97.3* | 91.4*
COc1ccccc1N1CCN(C(=O)C2=CC=CN3CCS(=O)(=O)N=C23)CC1 | -16.5 | -5.2 | 4.0 | 2.3 | 0.4 | -1.0 | . | .
Cc1ccc(CNC(=O)/C=C/c2ccccc2Cl)cc1 | -17.2 | -109.8 | -2.4 | 1.0 | -136.6 | 12.1 | . | .
Cc1sc2nc3c4ccccc4c(NCc4ccco4)nn3c(=O)c2c1C | -104.0 | -320.0 | 31.6* | -24.6 | -264.1 | -6.0 | 45.9* | 62.8*
O=C(c1ccc(Cl)s1)N1CCN(S(=O)(=O)c2ccc(Cl)cc2)CC1 | 5.4 | 14.8 | 6.2 | 12.5 | 4.6 | -13.7 | . | .
CSCCC(NC(=O)c1ccccc1Cl)C(=O)Nc1ccc(C)c(S(=O)(=O)N2CCOCC2)c1 (stereo not drawn) | 12.9 | -6.0 | -2.9 | 2.1 | -10.4 | 0.5 | . | .
O=C(COc1ccccc1/C=C\c1[nH]c(=O)[nH]c(=O)c1[N+](=O)[O-])Nc1ccccc1 | . | -38.1 | 30.4* | 20.6 | -28.2 | 6.2 | 86.8* | 84.2*
CC(=O)OCC1=C(C(=O)O)N2C(=O)C(NC(=O)c3ccc(COc4c(C)cccc4Cl)o3)C2SC1 (stereo not drawn) | -8.0 | 5.5 | 24.6* | -0.8 | 12.5 | 16.8 | 17.7 | 17.5*
CCCc1nc2sc3ccccc3c(=O)c2c(=O)n1Cc1ccco1 | . | 6.5 | 27.5* | -18.4 | -32.4 | 0.9 | 52.2* | 73.7*
CCCCCNC(=O)C(c1cccc2ccccc12)n1c(=O)c(-c2ccco2)nc2ccccc21 (stereo not drawn) | . | . | 84.2* | . | 14.5 | . | 82.0* | 35.4*
CN(C)S(=O)(=O)c1ccc(Cl)c(C(=O)Nc2ccc(S(=O)(=O)N3CCOCC3)cc2)c1 | -6.0 | 12.2 | 5.5 | 0.2 | 3.2 | 10.6 | . | .
COc1ccc(NC2CCCN(C(=O)CSc3ccncc3)C2)cc1 (stereo not drawn) | 5.5 | 16.2 | -0.9 | -24.6 | 12.7 | 32.9 | . | .
O=C1N=C(N2CCCCC2)S/C1=C\c1ccccc1F | -24.2 | -172.1 | 15.7 | 9.5 | -217.6 | -1.8 | . | .
CCOC(=O)[C@]12CCC=C1N(Cc1ccc(Cl)cc1Cl)C(=O)[C@H](CC(=O)NCc1cccc(C(F)(F)F)c1)C2 | . | . | 25.5* | . | -1.6 | . | 20.9 | 0.8
C=CCn1c(O)c(C2=c3ccccc3=NC2=O)c2ccccc21 | 31.5 | 48.9 | 89.9* | 28.8 | 45.2* | -9.9 | 85.2* | 107.5*
Cc1ccc([N+](=O)[O-])cc1NC(=O)CSc1nnc(C)n1CC1CCCO1 (stereo not drawn) | 5.6 | -12.7 | -3.3 | 15.7 | 17.5 | -13.3 | . | .
